TDP1 cell noCPT = qHTS for Inhibitors of human tyrosyl-DNA phosphodiesterase 1 (TDP1): qHTS in cells in absence of CPT | DT40 Tdp1-/- hTDP1 cells, no CPT, ATP luminescence, 48 h | Potency, µM (highest dose often 46.2 µM), inactives show at the highest dose activity change, negative = growth inhibition, actives largely listed as inhibitors | 15% of 420,000 active | AID 686978, 2013; note: nearly all actives have a fitted effect of over 55% in size
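DT40 Tdp1-/-;hTDP1 cells, no CPT (DMSO vehicle only), 400 cells/well; compounds pin-transferred; ≥48 hr, 37 °C; CellTiter-Glo 30 min RT dark, luminescence read.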
KB-3-1 cytotox = kills parental KB-3-1 adenocarcinoma cells; KB-3-1 viability, CellTiter-Glo ATP luminescence, 72 h; Potency, µM (top dose mostly 46.1 µM), most hits filed as cytotoxic; 1.4% of 400,000 active; note: nearly all actives have a fitted effect of over 60% in size
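KB-3-1 parental drug-naive adenocarcinoma cells in DMEM/10% FBS, incubated 72 h at 37 C with pin-transferred compounds across a concentration series. Viability by CellTiter-Glo luminescence; concentration-response curves fitted after normalization.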
TDP1 cell CPT = growth inhibition of DT40 Tdp1-/-;hTDP1 cells with camptothecin (screen for TDP1 inhibitors). chicken DT40 Tdp1-/-;hTDP1 cells + 20 nM CPT, ATP luminescence, 48 h. Potency, µM (top dose mostly 46.2 µM), without a hit: at the highest dose activity change, negative = growth inhibition, actives largely listed as inhibitors. 12% of 420,000 active; note: nearly all actives have a fitted effect of over 55% in size
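Cell growth measured by CellTiter-Glo luminescence after a minimum 48 h, 37 C compound exposure with 20 nM CPT in Tdp1-knockout DT40 cells stably expressing hTDP1, seeded 400/well; qHTS titration format.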
HT1080NT lethal = kills 2HG-producing HT-1080-NT fibrosarcoma cells | HT-1080-NT fibrosarcoma viability, CellTiter-Glo ATP luminescence, 48 h | Potency, µM (highest dose often 46.1 µM), for the others: at the top dose activity, negative = less viability, usual class: cytotoxic | 1.6% of 360,000 active;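 note: NT is the 2HG producing partner of a matched IDH1 knockdown line; 0% = DMSO-treated cells and -100% = media-only wells without cells; nearly all actives have a fitted effect of over 55% in size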
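A 48-hour cytotoxicity screen used HT-1080-NT cells plated 2 hours before compound delivery. ATP-based CellTiter-Glo luminescence measured viability, normalized to DMSO and no-cell controls.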
KB-V1 MDR tox = KB-V1 MDR subline cytotoxicity; 3.4% of 400,000 active; KB-V1 MDR cells viability, CellTiter-Glo, 72 h; AID 1347076; Potency, µM (doses to about 46.1 µM), actives largely listed as cytotoxic; note: nearly all actives have a fitted effect of over 60% in size
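Cytotoxicity via CellTiter-Glo luminescence after 72 h compound exposure at 37 degrees C. Cells: drug-selected KB-V1 line, DMEM phenol-red free plus 10% FBS. Compounds tested at multiple concentrations; normalized data fitted to concentration-effect curves.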
HT1080 IDH1KD tx = toxicity to HT-1080 IDH1 knockdown cells (counter line); AID 686971; HT-1080 IDH1 knockdown viability, ATP luminescence, 48 h; 2% of 360,000 active; Potency, µM (top dose mostly 46.1 µM), for the others: at the top dose activity, negative = toxicity, usual class: cytotoxic;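 note: 0% = DMSO wells and -100% = cell-free medium wells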
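Assay cells: HT-1080 with IDH1 knockdown, 750 per well, RPMI/5% FBS. Exposure: 48 h at 37 °C following 2 h pre-incubation. Read: CellTiter-Glo luminescence; fitted concentration-response, curve class assigned.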
* = called active by the depositor; i = inactive; ? = inconclusive; / = no result given; ! = not active in a repeat; [ ] = another dose, or the depositor's remark. Rows were chosen to be rich in hits. Some 19% of all compounds tested hit in one or more screens of this group. Calls come from the whole dose curve; as a rule, active = well fitted curve in the direction sought with a large enough effect; inconclusive = small, poorly fitted or top-dose-only effect, or another doubt; inactive = no such curve, though single readings can be large; an effect the other way counts as inactive or inconclusive. Unless noted, % is set by controls: 0 for no effect and ±100 for the full control effect; potency is the fitted concentration of half-maximal effect.

SMILES	TDP1 cell noCPT	KB-3-1 cytotox	TDP1 cell CPT	HT1080NT lethal	KB-V1 MDR tox	HT1080 IDH1KD tx
Fc1ccccc1NC(=S)N/N=C/c1ccccc1Br	?	i	?	7.1µM*	i	7.1µM*
CCCCN1C[C@H](C)[C@@H](CC(=O)NCc2ccccc2)C1=O	9%	i	2%	-9%	?	3%
Cc1cnc(-n2ncc(C(=O)NCCN3CCOCC3)c2C2CC2)nc1-c1cccs1	-22%	/	21%	/	/	/
CCC(CC)C(=O)Nc1cccc(C(=O)Nc2ccc(S(N)(=O)=O)cc2)c1	-11%	i	-6%	-7%	i	2%
N#CC(C#N)=c1ccc2c(c1)N1C3=C(CCCC3)CC3CCCCC31N=2 (stereo unspecified)	?	?	?	0%	?	-1%
Cc1ccc(Cn2c(CN3CCC(C(=O)NCc4cccnc4)CC3)cc3ccccc32)cc1	?	i	?	/	i	/
CCN1C(=O)c2ccccc2S(=O)(=O)c2ccc(C(=O)NCc3ccccc3OC)cc21	?	i	?	/	i	/
O=Cc1ccc([B-](F)(F)F)s1	1%	i	11%	2%	i	1%
CCN(Cc1ccc(NC(C)=O)cc1)CC1CCCN(CCc2cccc(OC)c2)C1 (stereo unspecified)	21µM*	i	?	-12%	i	-20%
CSCCC(c1nc2ccccc2[nH]1)n1c(-c2cc(C(F)(F)F)cc(C(F)(F)F)c2)nc2ccccc21 (stereo unspecified)	16µM*	i	?	33µM*	?	21µM*
O=C(NC1CCCCC1)C(c1ccc(C(F)(F)F)cc1)n1c(=O)c(-c2cc3ccccc3[nH]2)nc2ccccc21 (stereo unspecified)	?	?	15µM*	?	?	?
Cc1ccc(C)c(NC(=O)CN(CCc2ccccc2)S(=O)(=O)c2ccccc2)c1	?	i	?	/	i	/
CCOc1ccccc1NC1=CC(=O)CC(c2ccccc2)C1 (stereo unspecified)	13µM*	i	?	?	?	13µM*
N#C/C(=N/Nc1ccc(OC(F)(F)F)cc1)C(N)=S	1.6µM*	?	2.3µM*	23µM*	?	16µM*
Fc1ccccc1-c1nc(N2CCCCC2)c2ccccc2n1	?	?	?	10%	13µM*	-2%
O=C(CSc1nnc(CNc2ccc(Cl)cc2)o1)Nc1nc2c(s1)CCCC2	?	i	15µM*	-17%	?	-26%
Cc1oc(-c2ccc(C(=O)NCc3ccccc3)cc2)nc1CN1CCc2ccccc21	21µM*	i	?	/	i	/
CN(C)CCNC(=O)c1ccc(Sc2ccc(Br)cc2)c([N+](=O)[O-])c1	23µM*	?	16µM*	23µM*	?	18µM*
Cc1ccc(-c2c[nH]c(=S)n2-c2ccccc2F)cc1	23µM*	i	?	0%	i	-9%
Cc1ccc(C(=O)N/C(=C\c2ccc(-c3ccc([N+](=O)[O-])cc3)o2)C(=O)NC2CCS(=O)(=O)C2)cc1 (stereo unspecified)	?	i	21µM*	-1%	i	-12%
Cc1ccc(S(=O)(=O)NCCC(c2ccc(F)cc2)c2ccco2)cc1 (stereo unspecified)	?	?	?	-8%	21µM*	-23%
CCCN(CC(=O)Nc1ccc(C)cc1Br)CC(=O)Nc1ccc(F)c(F)c1F	18µM*	i	?	-3%	8.2µM*	-15%
O=S(=O)(N/N=C\c1c(F)cccc1Cl)c1ccc(Cl)cc1	?	i	13µM*	10%	i	1%[9.24 µM]
COc1ccc(-c2cc3ncc(-c4ccccc4)c(N)n3n2)cc1	?	i	?	?	?	?
Cc1nn(CCC(=O)N2CCN(c3ccccc3)CC2)c(C)c1S(=O)(=O)N1CCCC1	?	i	18µM*	/	i	/
SMILES	TDP1 cell noCPT	KB-3-1 cytotox	TDP1 cell CPT	HT1080NT lethal	KB-V1 MDR tox	HT1080 IDH1KD tx
CC1CCC(NC(=O)CCS(=O)(=O)c2ccc3c(c2)CC(C)N3C(=O)C2CC2)CC1 (stereo unspecified)	-26%	i	?	7%	i	-1%
CCCN1C2CCCC1CC(NC(=O)C1CCCCC1)C2 (stereo unspecified)	0%	i	0%	?	i	17%
CCOc1ccc(C(CCc2ccccc2)NC(=O)c2ccccc2F)cc1OCC (stereo unspecified)	?	i	35µM*	13%	?	-23%
CCOC(=O)c1ccc(NS(=O)(=O)c2cc3c(cc2C)n(C)c(=O)c(=O)n3C)cc1	?	i	?	/	?	/
C=C[C@@H]1c2ccccc2N(S(=O)(=O)c2ccc(C)cc2)[C@H](c2ccc(OC(C)=O)cc2)C1(C#N)C#N	16µM*	18µM*!	16µM*	?	?	?
O=C1[C@@H]2C(c3cccnc3)=NO[C@@H]2C(=O)N1c1ccc2ccccc2c1	18µM*	i	6.5µM*	10%	i	-1%
CN=C(C)/C(C(=O)OC)=C(/O)c1ccc(Cl)cc1Cl	?	i	-17%	5%	i	10%
O=C(Cc1ccccc1)Nc1ccccc1N1CCOCC1	-26%	i	12%	0%	i	0%
Cc1c(NC(=S)NC(NC(=O)C(C)C)C(Cl)(Cl)Cl)c(=O)n(-c2ccccc2)n1C (stereo unspecified)	15µM*	i	15µM*	-3%	i	8%
O=C(Cn1c(-c2cccs2)cc2ccccc21)N1CCN(c2ccccc2F)CC1	?	i	?	/	i	/
CC1CCC(C(C)C)C(OCC(O)C[N+]2(C)CCCCC2)C1 (stereo unspecified)	12µM*	i	?	-5%	i	-7%
O=C(CCCn1c(=O)c2cccn2c2ccccc21)NCc1ccccc1Br	16µM*	/	?	/	/	/
COc1cc(C(=O)NNC(=S)NC(=O)/C=C/c2ccccc2)cc(OC)c1OC	?	?	16µM*	?	?	?
CCOCCCn1c(SCC(=O)NCc2ccc3c(c2)OCO3)nc2ccccc2c1=O	?	i	0%	2%	15µM*	1%
COc1ccc(NC(=O)Cn2c(SCc3cccc(Cl)c3)nc3ccncc32)c(OC)c1OC	?	i	21µM*	/	i	/
Cc1ccc(-c2cc(C(=O)NCCc3ccccn3)c3ccccc3n2)c(C)c1	?	i	?	1%	?	5%

Screens (PubChem BioAssay)
